M1 PAM – potentiates human M1 receptor response to acetylcholine. activation, % at 3 µM. AID 588819. CHO-K1 hM1, Fluo-8 calcium fluorescence, ACh EC20; 0% = ACh EC20, 100% = maximal ACh. P11229. actives 0.088% (n = 360,000); in the data active means activation above about 19%, passing the limit was not always enough
Target sequence (P11229 whole entry, looked up): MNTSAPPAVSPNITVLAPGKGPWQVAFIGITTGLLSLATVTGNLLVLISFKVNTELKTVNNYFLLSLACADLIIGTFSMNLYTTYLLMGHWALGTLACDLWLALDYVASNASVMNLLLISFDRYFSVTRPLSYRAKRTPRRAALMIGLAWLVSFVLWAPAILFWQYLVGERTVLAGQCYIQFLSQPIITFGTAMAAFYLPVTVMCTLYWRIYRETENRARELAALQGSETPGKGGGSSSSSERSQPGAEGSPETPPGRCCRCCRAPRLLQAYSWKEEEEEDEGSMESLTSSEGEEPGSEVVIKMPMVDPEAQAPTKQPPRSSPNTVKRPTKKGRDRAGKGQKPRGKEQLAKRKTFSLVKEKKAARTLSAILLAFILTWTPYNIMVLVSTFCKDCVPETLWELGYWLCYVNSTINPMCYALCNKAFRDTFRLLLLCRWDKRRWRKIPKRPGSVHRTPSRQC
M1 ag – human M1 muscarinic receptor agonism | CHO-K1 hM1, Fluo-8 calcium fluorescence, agonist mode; 0% DMSO, 100% acetylcholine EC100 | activation, % at 3 µM | actives 0.33% (n = 360,000) | AID 588814;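 active means activation above the run's mean compound activation plus 3 SD, cut at about 16% in these data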;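 further: peak over basal fluorescence ratio within a 140 s kinetic read after compound addition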
CHO-K1 Ca PAM – counter-screen for M1 PAMs: effect in parental CHO-K1 cells; activation, % at 3 µM; ATP EC20, Fluo-8 calcium fluorescence; 0% at ATP EC20, 100% at ATP max; actives 0.02% (n = 360,000); AID 602247;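 active means activation above the run cutoff, the mean activation of all test compounds plus 3 SD, cut at about 40% in these data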;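 further: peak over basal fluorescence ratio in a 140 s read after ATP addition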
CHRM1 antagonist – blocks human M1 muscarinic receptor. P11229. CHO-K1 hM1, Fluo-8 calcium fluorescence, ACh EC80 antagonist. inhibition, % at 3 µM. actives 1.3% (n = 360,000). AID 588852;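 active means percent inhibition above its own plate's cutoff, namely the mean of that plate's compound wells plus 3 SD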;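 further: peak over basal fluorescence ratio during 140 s after agonist addition; 0% = ACh EC80 plus DMSO and 100% = DMSO alone without agonist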
CHO-K1 Ca ag – counter-screen for M1 agonists: effect in parental CHO-K1 cells; Fluo-8 calcium fluorescence; scaled to maximal ATP response, vehicle zero; activation, % at 3 µM; actives 0.48% (n = 360,000); in the data active means activation above about 15%;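 further: untransfected CHO-K1 host cells lacking M1 receptor as counterscreen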
CHO-K1 Ca antag – counter-screen for M1 antagonists: effect in parental CHO-K1 cells. actives 0.6% (n = 360,000). ATP-induced calcium, Fluo-8 fluorescence. inhibition, % at 3 µM. AID 602250;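 active means inhibition above a per-plate cutoff, the plate's mean sample inhibition plus 3 SD, cut at about 24% in these data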;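 further: 0% = DMSO plus EC80 ATP and 100% = DMSO alone without ATP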
* hit, by the source's call; nt = no result shown. The list is not random: actives were taken first. Their share in the collection is about 2.3%.

SMILES | M1 PAM | M1 ag | CHO-K1 Ca PAM | CHRM1 antagonist | CHO-K1 Ca ag | CHO-K1 Ca antag
O=C(Nc1cc(S(=O)(=O)N2CCOCC2)ccc1N1CCCC1)c1ccc2c(c1)S(=O)(=O)c1ccccc1C2=O | -3 | -4 | 7 | 17 | 14 | 6
Cc1c(CNC(=O)C2CCC(=O)N(CCc3ccccc3)C2)cnn1C (stereo not drawn) | 17 | 3 | -12 | -3 | 0 | -6
O=C(/C=C/c1ccc(S(=O)(=O)N2CCOCC2)cc1)NC(=S)Nc1ccc(Cl)cc1Cl | 9 | -1 | -3 | 2 | 0 | 2
COc1ccc(S(=O)(=O)N2CCOCC2)cc1NC(=O)CCc1nc2ccccc2c(=O)[nH]1 | 10 | -3 | -9 | -2 | 0 | 14
CCOC(=O)C1CCCN(C(=O)CSc2nc(C)cc(C)n2)C1 (stereo not drawn) | -5 | 38* | 10 | 8 | 0 | -4
Cc1ccsc1C(=O)N1CCC1(C)C(=O)NCc1cccnc1 (stereo not drawn) | 2 | -2 | -5 | -8 | 0 | 10
C[C@H](CO)N1C[C@H](C)[C@@H](CN(C)S(=O)(=O)c2ccccc2)Oc2ccc(NC(=O)CCN3CCOCC3)cc2C1=O | -33 | -12 | -4 | 35* | 0 | 2
CCOC(=O)[C@H]1NN=C(C(=O)OC)[C@@H]1c1ccccc1 | 3 | -12 | -13 | -3 | 0 | 12
CCOC(=O)C1CCCN(C(=O)c2ccc(Cl)cc2)C1 (stereo not drawn) | 3 | -8 | 10 | 2 | 0 | -20
CC(C)(C)c1ccc(C(=O)OCCN2CCCCC2)cc1 | -30 | -7 | 12 | 45* | 10 | -14
CC(C)c1ccc(Nc2n[nH]c(=S)s2)cc1 | -2 | -2 | -5 | 7 | 1 | 28*
Cc1ccc(-n2c(CNc3ccc(F)cc3)nnc2SCC(N)=O)cc1 | 4 | -4 | 3 | -4 | 0 | 1
CC(C)CCNC(=O)CCCCn1c(=O)[nH]c2ccsc2c1=O | 5 | -2 | 7 | -10 | 0 | -10
COc1ccc(/C(C)=N/N2CCCCC2)c(O)c1 | 4 | 18* | 6 | 1 | 1 | -18
CCOc1ccc(NC(=O)NCCCn2c(C)nc3cc(C)c(C)cc32)cc1 | -21 | -3 | 4 | 46* | 1 | -10
O=C(N/N=C/c1cccnc1)c1ccc(CN2c3cccc4cccc(c34)S2(=O)=O)cc1 | -2 | 9 | 8 | 0 | 2 | -10
COC(=O)c1cccc(NC(=S)Nc2cc(Cl)ccc2OC)c1 | 6 | -3 | 12 | -8 | 1 | 1
CCc1nc(N)nc(N)c1-c1ccc(N(C)Cc2ccccc2)c([N+](=O)[O-])c1 | -30 | 6 | 6 | 95* | 9 | -11
c1ccc(NCn2cncn2)nc1 | 4 | 0 | -2 | -7 | 0 | 28*
Cc1cc(N2CCCCCC2)nc2ccc(F)cc12 | -15 | 31* | 20 | 15 | 0 | -8
COc1ccc(C(=O)NCC(=O)N2CCN(c3ccccc3)CC2)cc1 | 12 | 0 | 11 | -15 | 1 | -17
CCN=C1SC(C(=O)Nc2ccc(Cl)c(Cl)c2)CC(=O)N1CC (stereo not drawn) | -5 | -1 | 13 | 7 | 4 | 5
c1ccc(-c2cnn3c(-c4ccccc4)c(-c4ccccc4)nc3n2)cc1 | -9 | 52* | 11 | 41* | 31* | 28*
CCOC(=O)c1cnc2ccc(OCC)cc2c1N1CCN(C)CC1 | 2 | -3 | 21 | -1 | 1 | -14
O=C(CN1CCN(C(=O)CN2C(=O)NC3(CCCC3)C2=O)CC1)Nc1cccc(F)c1 | 3 | -3 | -6 | -4 | 0 | -16
SMILES | M1 PAM | M1 ag | CHO-K1 Ca PAM | CHRM1 antagonist | CHO-K1 Ca ag | CHO-K1 Ca antag
CCOc1ccc(S(=O)(=O)NCCC(=O)OCC(=O)NC(=O)c2cccn2C)cc1 | 9 | 0 | 1 | -26 | 0 | -4
CCN(CC)CC#CCOC(c1ccccc1)c1ccccc1 | -23 | -5 | 24 | 94* | 1 | -15
COc1ccc(F)cc1S(=O)(=O)NC1CC(C)(C)NC(C)(C)C1 | -5 | -4 | -8 | 15 | 0 | 28*
CC1CCC(C(C)C)C(OC(=O)Cn2c(-c3ccc(F)cc3)[n+](C)c3ccccc32)C1 (stereo not drawn) | -26 | -11 | -9 | 51* | 1 | 23
COc1ccc(C(c2c(C)[nH]n(-c3ccccc3)c2=O)c2c(C)[nH]n(-c3ccccc3)c2=O)cc1OC | -3 | 0 | 28 | 14 | 15* | 0
OC(c1cccnc1)c1nc(-c2ccc3c(c2)OCO3)cs1 (stereo not drawn) | 10 | 0 | 14 | -17 | 2 | -5

Source: PubChem BioAssay
